High-throughput results as filed in PubChem BioAssay.
IL-1B inflam inh: qHTS for Inhibitors of Inflammasome Signaling: IL-1-beta AlphaLISA Primary Screen; THP-1 LPS/ATP IL-1B secretion, AlphaLISA, 16 h; stronger effect = lower value; activity change, % at 57.5 µM; actives 4.7% (n = 360,000); in the data active = activity change below about -50%; inconclusive = mostly about -30% to -49%
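THP-1 cells pretreated 1 hr with compounds (up to 57.5 uM final), then stimulated with LPS (250 ng/mL final) plus ATP (1.25 mM final); secreted IL-1B measured by AlphaLISA after 16 hr, decreased signal indicating inhibition.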
TDP1 cell CPT: qHTS for Inhibitors of human tyrosyl-DNA phosphodiesterase 1 (TDP1): qHTS in cells in presence of CPT; chicken DT40 Tdp1-/-;hTDP1 cells + 20 nM CPT, ATP luminescence, 48 h; Potency, µM (highest dose often 46.2 µM), for inactives: at the highest dose activity change, negative = growth inhibition, actives largely listed as inhibitors; actives 12% (n = 420,000); AID 686979, 2013; note: potency is the fitted concentration of half-maximal effect; nearly all actives have a fitted effect of over 55% in size
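Chicken DT40 Tdp1-/- cells complemented with human TDP1, 400 cells/well, exposed to compounds plus 20 nM camptothecin for at least 48 h at 37 C; viability read as ATP content by CellTiter-Glo luminescence.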
HT1080-NT tox: qHTS for induction of synthetic lethality in tumor cells producing 2HG: qHTS for the HT-1080-NT fibrosarcoma cell line; HT-1080-NT fibrosarcoma viability, CellTiter-Glo ATP luminescence, 48 h; Potency, µM (series often up to 46.1 µM), without a hit: top-dose activity, negative = less viability, hits mostly cytotoxic; actives 1.6% (n = 360,000); AID 686970, 2013;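 note: NT is the 2HG producing partner of a matched IDH1 knockdown line; potency is the fitted concentration of half-maximal effect; 0% = DMSO-treated cells and -100% = media-only wells without cells; nearly all actives have a fitted effect of over 55% in size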
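Fibrosarcoma NT cells, 750 per well in 5% FBS RPMI, were exposed to compound for 48 hours. Viability: CellTiter-Glo luminescence.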
DT40 TDP1 no CPT: qHTS for Inhibitors of human tyrosyl-DNA phosphodiesterase 1 (TDP1): qHTS in cells in absence of CPT; actives 15% (n = 420,000); DT40 Tdp1-/- hTDP1 cells, no CPT, ATP luminescence, 48 h; Potency, µM (highest dose often 46.2 µM), inactives show at the highest dose activity change, negative = growth inhibition, actives largely listed as inhibitors; note: potency is the fitted concentration of half-maximal effect; nearly all actives have a fitted effect of over 55% in size
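Compound effects on proliferation are scored in DT40 Tdp1-/-;hTDP1 cells in the absence of CPT. ATP levels (CellTiter-Glo luminescence) are recorded after a ≥48 hr, 37 °C incubation.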
HT1080 IDH1KD tx: qHTS for induction of synthetic lethality in tumor cells producing 2HG: qHTS for the HT-1080-IDH1KD cell line | Potency, µM (highest dose often 46.1 µM), for inactives: at the top dose activity, negative = toxicity, most hits filed as cytotoxic | HT-1080 IDH1 knockdown viability, ATP luminescence, 48 h | actives 2% (n = 360,000);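 note: potency is the fitted concentration of half-maximal effect; 0% = DMSO wells and -100% = cell-free medium wells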
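In this qHTS, HT-1080 cells depleted of IDH1 are exposed for 48 h at 37 °C to compound titrations. Toxicity is scored from CellTiter-Glo luminescence, with DMSO as full viability and medium alone as none.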
An asterisk follows results filed as active; ? = inconclusive; nt = no result shown; [ ] = remark or other dose. This is a sample that favours compounds with a hit; in the whole collection about 19% have one here. Unless noted, calls come from the whole dose curve; as a rule, active = well fitted curve in the direction sought with a large enough effect; inconclusive = small, poorly fitted or top-dose-only effect, or another doubt; inactive = no such curve, though single readings can be large; an effect the other way counts as inactive or inconclusive. Unless noted, % is set by controls: 0 for no effect and ±100 for the full control effect.

SMILES | IL-1B inflam inh | TDP1 cell CPT | HT1080-NT tox | DT40 TDP1 no CPT | HT1080 IDH1KD tx
Cc1ccc(C2=Nc3ccccc3N=C(C(Cl)Cl)C2)cc1 | -26 | 18µM* | -27% | 16µM* | ?
O=C1OC2(c3ccccc31)c1cc(Br)c(O)c(Br)c1Oc1c2cc(Br)c(O)c1Br | nt | -7% | nt | -21% | nt
CN(Cc1ccc(Cl)cc1Cl)C(=O)C1CSC2(C)CCC(=O)N12 (stereo not given) | 4 | 13µM* | -15% | 16µM* | -14%
CCCN(CCC)C(=O)CSc1c2c(nc3ccc(Cl)cc13)CCCC2 | nt | 18µM* | nt | ? | nt
Cc1ccc(C(OCC(O)CNC(C)c2ccccc2)c2ccccc2)cc1 (stereo not given) | -107* | 7.3µM* | 15µM* | 12µM* | 18µM*
CCn1c(CCc2ccccc2)n[nH]c1=S | -6 | -7% | ? | ? | -1%
CC(NC(=O)C1CC1)c1ccc(-c2ccccc2)cc1 (stereo not given) | 11 | -22% | -8% | ? | -3%
CCOc1ccc(-c2c(C#N)c(N)nc3c2c(=O)n(C)c(=O)n3C)cc1OC | 9 | -16% | 3% | -16% | 2%
CO/N=C/c1cccn1-c1nccc(OC)c1C#N | 0 | -12% | 1% | -29% | 1%
COCCCNCCCOc1ccc(C(C)(C)c2ccccc2)cc1 | ? | ? | -9% | 18µM* | 4%
C#CCNC(=O)C[C@@H]1C[C@@]2(C(=O)OC)CCCCC=C2N(Cc2ccc(Cl)cc2Cl)C1=O | -19 | ? | -18% | 18µM* | -26%
CN(C)c1ccc(/C=C(\C#N)c2ccccn2)cc1 | -10 | -28% | ? | 23µM* | ?
CCCN(CC1CC1)S(=O)(=O)c1ccc(-n2cnnn2)c(OC)c1 | -11 | -4% | 3% | -6% | 5%
Cc1cc(C)cc(C(=O)NC(CC(N)=O)c2ccc(NCC3CC3)c([N+](=O)[O-])c2)c1 (stereo not given) | -10 | 7% | 8% | -15% | 2%
Cn1ncn2c(=O)c3c(nc12)-c1ccccc1CC31CCCC1 | 63 | ? | 1% | ? | -3%
COc1ccccc1-c1nnc(NC(=O)C(C)SC2=NCCS2)s1 (stereo not given) | ? | 21µM* | -12% | ? | 0%
COc1cc(=O)n2c(c1C(=O)N1CCc3ccccc3C1)CCN(Cc1ccc(CO)o1)CC2 | nt | 12% | nt | -6% | nt
CC(C)(C)OC(=O)NCCCC[C@H](NC(=O)c1[nH]cnc1C(=O)Nc1ccc(Cl)cc1)C(=O)OC(C)(C)C | -58* | ? | ? | 16µM* | ?
CC(C)CNS(=O)(=O)c1ccc(CCC(=O)NCCC2=CCCCC2)cc1 | -10 | ? | -6% | 23µM* | -5%
Cc1ccccc1NC(=O)C1CCC(C)(C(=O)O)C1(C)C (stereo not given) | 0 | 7% | 14% | 10% | 7%
CCc1ccccc1NC(=O)c1ccc(S(=O)(=O)N2CCCC2)cc1 | 3 | 10% | 10% | -11% | -1%
COc1ccc(-c2c(-c3ccc(S(C)(=O)=O)cc3)sc3ccc(OC)cc23)cc1 | -2 | ? | 0% | 13µM* | 4%
Oc1ccc(N=Nc2c(O)ccc3ccccc23)cc1 | -51* | 18µM* | 11µM* | ? | ?
CC[C@@H](CO)NCCN[C@@H](CC)CO | nt | 0%[21.1 µM] | nt | 1%[21.1 µM] | nt
Cc1ccc(-n2ccnc(SCC(=O)NCCc3ccccc3)c2=O)cc1F | -25 | ? | 17% | 15µM* | 12%
SMILES | IL-1B inflam inh | TDP1 cell CPT | HT1080-NT tox | DT40 TDP1 no CPT | HT1080 IDH1KD tx
CCn1cc([N+](=O)[O-])c(C(=O)Nc2nc(-c3ccc(C)cc3)c(C)s2)n1 | -55* | 21% | -13% | -27% | ?
Cc1ccc(-c2cc(C(=O)NCC3CCCO3)c3ccccc3n2)cc1C (stereo not given) | 1 | 11% | 9% | 5% | 25%
C[C@H]1CCCCO[C@H](CN(C)CC2CCCCC2)[C@@H](C)CN([C@@H](C)CO)C(=O)c2cc(NS(=O)(=O)c3ccccc3)ccc2O1 | ? | ? | ? | -4% | ?
O=C(CCS(=O)(=O)Cc1ccc(Cl)cc1)NCCCN1CCN(c2ccccc2F)CC1 | ? | 11µM* | ? | ? | ?
CCOC1CCCc2oc(-c3ccsc3)c(-c3cnc(OC)nc3)c21 (stereo not given) | -10 | ? | 0% | 23µM* | -3%
C=CCOc1ccc(/C=C/C(=O)OCC(=O)N2CCN(S(=O)(=O)c3ccc(C)cc3C)CC2)cc1 | 15 | ? | 2% | 7.3µM* | 14%
COc1ccc2c(c1)c(=O)oc1cc(OCC(=O)N3CCC(C)CC3)ccc12 | -7 | ? | ? | 21µM* | ?
CCN(CC)CCCNC(=O)c1oc2c(c1C)-c1nn(Cc3ccc(Cl)cc3)cc1CC2 | nt | ? | nt | 18µM* | nt
O=C(O)CCSC1CC(=O)N(c2ccccc2)C1=O (stereo not given) | 14 | -7% | 7% | 10% | 10%
CCc1nc2nc(C)cc(C)n2c1Nc1ccc(OC)cc1 | 44 | ? | 2% | 18µM* | 1%
COc1ccc(-n2nnnc2-c2ccc(S(C)(=O)=O)cc2Cl)cc1 | 0 | ? | 0% | 5.2µM* | 8%
Cc1cccc(C(=O)NC(=S)NCc2cccnc2)c1 | 8 | -14% | 17% | -1% | 16%
COCCNC(=O)c1cc(-c2ccccc2)n(CC2CC(c3ccc(OC)cc3)=NO2)n1 (stereo not given) | -17 | ? | 0% | ? | 5%
O=C(Nc1ccc(Br)cn1)c1cnn2c1NC(=C1CC1)C=C2C(F)F | nt | 1% | nt | -19% | nt
O=C1/C(=C/c2ccc([N+](=O)[O-])cc2)Oc2cc(O)ccc21 | -1 | ? | -25% | 7.3µM* | -16%
COc1ccccc1C1CN(CC(=O)N2CCC(C(O)c3ccccn3)CC2)Cc2ccccc2O1 (stereo not given) | nt | -8%[9.04 µM] | nt | ? | nt
CC(=O)N1N=C(c2ccccc2O)CC1c1cccs1 (stereo not given) | -65* | ? | -18% | 6.5µM* | -14%
CCNS(=O)(=O)c1ccc(S(=O)(=O)N(Cc2ccccn2)C2CCCCC2)cc1 | -10 | -29% | 2% | -26% | -3%
O=C(NCCc1ccccc1)/C(=C\c1ccccc1)NC(=O)c1ccco1 | -15 | 6% | 5% | 11% | 6%
Cc1ccc(CS(=O)Cc2ccc(C(=O)NC3CCCCCC3)o2)cc1 (stereo not given) | -26 | -29% | 1% | -9% | -5%
